# From PubChem BioAssay (NCATS)
# “And” between values parts separate entries of the source, which are not always exact repeats. Equal values may be shown once. Inconclusive results are not listed. Entries that show only a call come without a potency. The source made the active and inactive calls. Calls come from the whole dose curve; as a rule, active = well fitted curve in the direction sought with a large enough effect; inconclusive = small, poorly fitted or top-dose-only effect, or another doubt; inactive = no such curve, though single readings can be large; an effect the other way counts as inactive or inconclusive.
# Experiment: qHTS of pediatric cancer cell lines to identify multiple opportunities for drug repurposing: Primary screen for MG 63 (6-TG R) cells (AID 1347105); note: nearly all actives have a fitted effect of over 50% in size; note: potency is the fitted concentration of half-maximal effect
# Conditions: MG 63 (6-TG R) viability, CellTiter-Glo, 48 h; series mostly up to 46 µM
# In short: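 Cells seeded at 500-1,000 cells/well in growth media, rested 5 hours at 37 degrees C, 5% CO2, then dosed; MIPE compounds at 11-point (from 0.78 nM) and NPC at 8-point (from 0.59 nM) final concentrations. Viability by CellTiter-Glo luminescence after 48 hours.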
row,SMILES,Potency
1,O=C(OC1C[C@H]2CC[C@@H](C1)[N+]21CCCC1)C(O)(c1ccccc1)c1ccccc1 (stereo not given in full),inactive
2,C=CCc1cc(OC)c(O)c(C(=O)NCCO)c1,inactive
3,Cc1nc(Nc2ncc(C(=O)Nc3c(C)cccc3Cl)s2)cc(N2CCN(CCO)CC2)n1,8.4 nM (active)
4,Cc1cccc(-c2[nH]ncc2-c2ccc3ncccc3n2)n1,inactive
5,Cc1nc(-c2ccc(OCC(C)C)c(C#N)c2)sc1C(=O)O,inactive
6,Oc1ccc(OCc2ccccc2)cc1,inactive
7,O=C(NCCO[N+](=O)[O-])c1cccnc1,inactive
8,Cc1ccc(C)c(OCCCC(C)(C)C(=O)O)c1,inactive
9,CC1(C)NC(=O)N(c2ccc([N+](=O)[O-])c(C(F)(F)F)c2)C1=O,inactive
10,CC1(C)C(=O)N(CCN2CCC(C(=O)c3ccc(F)cc3)CC2)c2ccccc21,inactive
11,CCOC(=O)C1=C[C@@H](OC(CC)CC)[C@H](NC(C)=O)[C@@H](N)C1,inactive
12,C[C@@H](N)C1CCC(C(=O)Nc2ccncc2)CC1 (stereo not given in full),inactive
13,Cc1nccn1CC1CCc2c(c3ccccc3n2C)C1=O (stereo not given),inactive
14,CCOc1cc(CC(=O)N[C@@H](CC(C)C)c2ccccc2N2CCCCC2)ccc1C(=O)O,inactive
15,Cc1cc(=O)oc2cc(O)ccc12,inactive
16,CC(C)Oc1ccc2c(=O)c(-c3ccccc3)coc2c1,inactive
17,CNC[C@@H](O)[C@@H](O)[C@H](O)[C@H](O)CO,inactive
18,Cc1cccc(CN2CCN(C(c3ccccc3)c3ccc(Cl)cc3)CC2)c1 (stereo not given),inactive

row,SMILES,Potency
1,COc1c2occc2cc2ccc(=O)oc12,inactive
2,C[C@]12CCC(=O)C=C1CC[C@@H]1[C@H]2[C@@H](O)C[C@@]2(C)[C@H]1CC[C@]2(O)C(=O)CO,inactive
3,O=C(CCc1ccc(O)cc1)c1c(O)cc(O)cc1O,inactive
4,Cc1ncc([N+](=O)[O-])n1CC(C)O (stereo not given),inactive
5,Cc1cc(=O)c2c(O)c3c(O)cc(=O)c4c3c3c(cc(O)c1c23)C(C)(C)C=4O,920 nM (active) and 4.69 µM (active)
6,O=C(O)CCNC(=O)c1ccc(N=Nc2ccc(O)c(C(=O)O)c2)cc1,inactive
7,COCCCN1CCC(NC(=O)c2cc(Cl)c(N)c3c2OCC3)CC1,inactive
8,CCN(CC)C(=S)SSC(=S)N(CC)CC,37.2 nM (active)
9,CC1Cc2ccccc2N1NC(=O)c1ccc(Cl)c(S(N)(=O)=O)c1 (stereo not given),inactive
10,O=C(CS(=O)Cc1ccco1)NCC=CCOc1cc(CN2CCCCC2)ccn1 (stereo not given),inactive
11,O=P(O)(O)C(O)(Cn1ccnc1)P(=O)(O)O,inactive
12,COc1cc(C(C)=O)ccc1OCCCN1CCC(c2noc3cc(F)ccc23)CC1,inactive
13,CC1=C(C(=O)O)N2C(=O)[C@@H](NC(=O)[C@H](N)C3=CCC=CC3)[C@H]2SC1,inactive
14,Cc1ccc(NC(=O)c2ccc(CN3CCN(C)CC3)cc2)cc1Nc1nccc(-c2cccnc2)n1,inactive
15,CC[C@]1(O)C[C@H]2CN(CCc3c([nH]c4ccccc34)[C@@](C(=O)OC)(c3cc4c(cc3OC)N(C=O)[C@H]3[C@@](O)(C(=O)OC)[C@H](OC(C)=O)[C@]5(CC)C=CCN6CC[C@]43[C@@H]65)C2)C1,33.5 nM (active)
16,COc1ccccc1N1CCN(CCN(C(=O)C2CCCCC2)c2ccccn2)CC1,inactive
17,COc1ccc(C2(C#N)CCC(C(=O)O)CC2)cc1OC1CCCC1 (stereo not given),inactive
18,Nc1nc(Cl)nc2c1ncn2[C@H]1C[C@H](O)[C@@H](CO)O1,29600 nM (active)

# Experiment: qHTS of pediatric cancer cell lines to identify multiple opportunities for drug repurposing: Primary screen for control Hh wild type fibroblast cells (AID 1347106);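 note: a drop in luminescence marks cytotoxicity and a rise apparent proliferation; nearly all actives have a fitted effect of over 55% in size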
# Conditions: Hh wild-type fibroblast viability, CellTiter-Glo luminescence, 48 h; series mostly up to 46 µM
# In short: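 Viability after 48 h compound treatment at 37C, 500-1,000 cells/well, read as ATP luminescence with CellTiter-Glo. Primary screens used 11-point (MIPE, 0.78 nM-46 µM) or 8-point (NPC, 0.59 nM-46 µM) final concentrations; follow-up screens used 11-point dilutions.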
row,SMILES,Potency
1,O=C(OC1C[C@H]2CC[C@@H](C1)[N+]21CCCC1)C(O)(c1ccccc1)c1ccccc1 (stereo not given in full),inactive
2,C=CCc1cc(OC)c(O)c(C(=O)NCCO)c1,inactive
3,Cc1cccc(-c2[nH]ncc2-c2ccc3ncccc3n2)n1,inactive
4,Cc1nc(-c2ccc(OCC(C)C)c(C#N)c2)sc1C(=O)O,inactive
5,Oc1ccc(OCc2ccccc2)cc1,inactive
6,O=C(NCCO[N+](=O)[O-])c1cccnc1,inactive
7,Cc1ccc(C)c(OCCCC(C)(C)C(=O)O)c1,inactive
8,CC1(C)NC(=O)N(c2ccc([N+](=O)[O-])c(C(F)(F)F)c2)C1=O,inactive
9,CC1(C)C(=O)N(CCN2CCC(C(=O)c3ccc(F)cc3)CC2)c2ccccc21,inactive
10,CCOC(=O)C1=C[C@@H](OC(CC)CC)[C@H](NC(C)=O)[C@@H](N)C1,inactive
11,Cc1nccn1CC1CCc2c(c3ccccc3n2C)C1=O (stereo not given),inactive
12,CC(C)Oc1ccc2c(=O)c(-c3ccccc3)coc2c1,inactive
13,c1ccc2[nH]c(-c3cscn3)nc2c1,inactive
14,COc1c2occc2cc2ccc(=O)oc12,inactive
15,C[C@]12CCC(=O)C=C1CC[C@@H]1[C@H]2[C@@H](O)C[C@@]2(C)[C@H]1CC[C@]2(O)C(=O)CO,inactive
16,O=C(CCc1ccc(O)cc1)c1c(O)cc(O)cc1O,inactive
17,Cc1ncc([N+](=O)[O-])n1CC(C)O (stereo not given),inactive
18,COCCCN1CCC(NC(=O)c2cc(Cl)c(N)c3c2OCC3)CC1,inactive
19,CC1Cc2ccccc2N1NC(=O)c1ccc(Cl)c(S(N)(=O)=O)c1 (stereo not given),inactive
20,O=C(CS(=O)Cc1ccco1)NCC=CCOc1cc(CN2CCCCC2)ccn1 (stereo not given),inactive
21,COc1cc(C(C)=O)ccc1OCCCN1CCC(c2noc3cc(F)ccc23)CC1,inactive
22,CC[C@]1(O)C[C@H]2CN(CCc3c([nH]c4ccccc34)[C@@](C(=O)OC)(c3cc4c(cc3OC)N(C=O)[C@H]3[C@@](O)(C(=O)OC)[C@H](OC(C)=O)[C@]5(CC)C=CCN6CC[C@]43[C@@H]65)C2)C1,inactive
23,COc1ccc(C2(C#N)CCC(C(=O)O)CC2)cc1OC1CCCC1 (stereo not given),inactive
24,Nc1nc(Cl)nc2c1ncn2[C@H]1C[C@H](O)[C@@H](CO)O1,inactive
